Assay outcomes: PubChem BioAssay, National Center for Advancing Translational Sciences (NCATS)
Shown are actives, neighbours in structure and some others; about 4.7% of the full set was active somewhere.
ATXN2 expr inh = Primary qHTS for Inhibitors of ATXN expression; AID 1745845, 2022; Potency, µM (highest dose often 57 µM), hits mostly inhibitors; HEK-293 ATXN2-luciferase reporter, luminescence, 24 h; 360,000 tested, 0.72% active; note: nearly all actives have a fitted effect of over 55% in size
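qHTS (up to 57 uM final) was run with 24 h compound exposure of reporter cells at 37 °C. Each well was multiplexed: SteadyGlo luminescence measured ATXN2-luciferase expression after a fluorogenic Gly-Phe-AFC viability readout (25 uM final).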
ATXN viability = Viability Counterscreen for Primary qHTS for Inhibitors of ATXN expression; S2 cells (HEK-293 line with an ATXN2-luciferase reporter) viability, CellTiter-Fluor protease fluorescence, 24 h; Potency, µM (titrated, usually from 56.7 µM), hits mostly cytotoxic; 400,000 tested, 0.49% active; note: nearly all actives have a fitted effect of over 40% in size
HepG2 viability = qHTS for Inhibitors of TGF-b: Cytotox Counterscreen | Potency, µM (titrated, usually from 46.1 µM), hits mostly cytotoxic | HepG2 CAGA-GFP viability, ATP luminescence, 18 h | 410,000 tested, 0.76% active
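CellTiter-Glo luminescence gave cytotoxicity after 18 hours at 37 degrees C. The cells were HepG2 CAGA-GFP in 1% FBS DMEM, stimulated with 500 pg/mL TGF-beta after compound addition. %Activity was normalised to no-cell wells (complete cell-killing) and DMSO (no toxicity), and curves were fitted and classified.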
DRD3 antagonist = qHTS of D3 Dopamine Receptor Antagonist: qHTS; AID 652054, 2013; D3R cells, DiscoveRx beta-arrestin luminescence, antagonist mode; active compounds read low; 360,000 tested, 2.5% active; max response, negative = inhibition, %; in the data active = max response below about -50%; inconclusive = no clear call, values can overlap the other calls
Target sequence (P35462 whole entry, looked up): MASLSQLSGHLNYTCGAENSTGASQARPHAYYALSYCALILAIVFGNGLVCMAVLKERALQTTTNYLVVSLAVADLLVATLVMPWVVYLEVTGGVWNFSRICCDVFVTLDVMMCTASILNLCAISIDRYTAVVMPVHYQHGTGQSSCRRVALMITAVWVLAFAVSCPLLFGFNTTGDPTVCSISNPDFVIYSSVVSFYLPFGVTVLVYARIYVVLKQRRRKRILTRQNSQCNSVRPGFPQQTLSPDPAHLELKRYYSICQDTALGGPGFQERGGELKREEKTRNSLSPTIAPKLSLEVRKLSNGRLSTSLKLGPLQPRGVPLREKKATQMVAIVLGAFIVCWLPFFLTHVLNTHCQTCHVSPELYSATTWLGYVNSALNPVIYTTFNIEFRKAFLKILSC
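Cells expressing the human receptor were seeded at 1500 cells/well, incubated overnight at 37 degrees C in 5% CO2, then exposed to library compounds with dopamine controls for 90 minutes at 37 degrees C before luminescent detection.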
DRD3 agonist = qHTS of D3 Dopamine Receptor Agonist: qHTS; D(3) dopamine receptor (Homo sapiens), P35462; D3R DiscoveRx beta-arrestin cells, luminescence, 90 min; 410,000 tested, 0.58% active; max activation, %; in the data active = max activation above about 30%
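Agonist-mode cell screen: cells plated at 1500/well and incubated overnight at 37 °C, then exposed to library compounds for 90 min at 37 °C. Detection reagent was added for 30–60 min at room temperature, and luminescence was read.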
TGFb inhibitor = qHTS for Inhibitors of TGF-b. 410,000 tested, 1.2% active. Potency, µM (titrated, usually from 46.1 µM), actives largely listed as inhibitors. HepG2 CAGA-GFP TGF-b/SMAD3 reporter, GFP fluorescence, 18 h; TGF-beta stimulated, 500 pg/mL final; note: nearly all actives have a fitted effect of over 65% in size
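Smad-responsive CAGA-GFP expression was quantified in HEPG2 cells exposed to compounds and 500 pg/mL final TGF-beta for 18 h at 37 degrees C; unstimulated wells defined full inhibition.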
Numbers stand for hits; 0 = inactive; ? = inconclusive; - = not tested or not shown. Unless noted, calls come from the whole dose curve; as a rule, active = well fitted curve in the direction sought with a large enough effect; inconclusive = small, poorly fitted or top-dose-only effect, or another doubt; inactive = no such curve, though single readings can be large; an effect the other way counts as inactive or inconclusive.

SMILES	ATXN2 expr inh	ATXN viability	HepG2 viability	DRD3 antagonist	DRD3 agonist	TGFb inhibitor
COc1ccc(Cn2c(SCc3ccc(C(=O)NC4CCCCC4)cc3)nc3ccncc32)cc1	?	0	0	-	0	12.6µM
O=C(CN1C(=O)COc2ccc(S(=O)(=O)N3CCCCCC3)cc21)NCc1ccc(Cl)cc1	-	-	0	-	0	10µM
Oc1cc2c(cc1O)C(c1ccccc1)CNCC2 (stereo unspecified)	0	0	0	0	0	0
COc1ccc(/C=C/c2cnccn2)cc1OC	-	-	0	-	-	0
Cc1ccc(C)c(S(=O)(=O)Nc2ccccc2C(=O)Nc2ccccc2N2CCOCC2)c1	0	0	0	-57.4	0	0
COC(=O)c1ccccc1NC(=O)CSc1nc2sc3c(c2c(=O)[nH]1)CCCC3	-	-	0	-	0	0
CC[C@@H](C)[C@H](N)C(=O)O	-	-	-	-	0	-
CCOC(=O)COc1ccccc1C1C(C(=O)OC)=C(C)NC2=C1C(=O)c1ccccc12 (stereo unspecified)	0	?	0	-	0	15.8µM
COc1ccc(CNCCCSc2ncccn2)cc1OC	-	0	0	-65	0	0
Cc1ccc(-c2nc(SCCOc3ccccc3C)n3[nH]c(=O)cc3n2)cc1	?	?	0	-	0	11µM
Cc1c(C(=O)N2CCN(CCc3ccccc3)CC2)oc2ccccc12	0	0	0	-86.2	0	0
COC(=O)c1ccccc1NC(=O)CN1CCC(n2nnc3cc(F)ccc32)CC1	0	0	0	0	0	0
Cc1ccc(-n2c(C)cc3c2CC(C)(C)CC3=O)cc1C	0	0	0	-88	0	?
O=C(OCC1CCCO1)c1ccc2c(c1)N(Cc1c(F)cccc1Cl)C(=O)c1ccccc1S2(=O)=O (stereo unspecified)	0	0	0	-	0	0
COc1cccc(-c2cc(NC=O)c3ncc(-c4ccc(C(C)=O)cc4)n3c2)c1	?	0	0	0	0	17.8µM
CN(C)c1ccc(Cn2ccc3ccccc32)cc1	-	-	0	-	-	?
CCc1nc2ccc(C(=O)N(C)Cc3ccccc3)cn2c1N(CC)Cc1cccc(Br)c1	?	?	0	0	0	?
CC(=O)Oc1ccc(N2C(=O)c3cccc4c([N+](=O)[O-])ccc(c34)C2=O)cc1	0	-	0	-99.9	0	0
Cc1ccccc1NC(=O)CSc1nnc(-c2ccccn2)o1	0	0	0	0	0	0
COc1ccc(CCNc2ncnc3nc[nH]c23)cc1	-	-	0	-	-	0
CC(C)NS(=O)(=O)c1ccc(OCC(=O)N2CCN(c3ccccc3F)CC2)cc1	0	0	0	-	0	0
CCCCNc1c(-c2cccc(-c3ccc(OC)cc3)c2)nc2ccc(C)cn12	?	?	0	0	0	?
CCn1c(SC(C)C(=O)Nc2ccc(C)cc2)nnc1-c1ccccc1 (stereo unspecified)	-	-	0	-	-	0
CCc1ccc(NC(=O)C2CCN(S(=O)(=O)c3ccc4c(c3)CC(C)N4C(C)=O)CC2)cc1 (stereo unspecified)	13µM	?	0	0	0	?
Oc1ccc(C[C@H]2CN([C@@H](Cc3ccccc3)CN3CCCC3CN3C(=S)NC[C@@H]3Cc3ccccc3)C(=S)N2CC2CCCCC2)cc1 (stereo partly specified)	0	?	-	?	0	-
SMILES	ATXN2 expr inh	ATXN viability	HepG2 viability	DRD3 antagonist	DRD3 agonist	TGFb inhibitor
COc1cccc(OC)c1C(=O)NCCc1ccccc1	0	0	0	0	0	0
CS(=O)(=O)c1ccc(C(=O)OCC(=O)N2CCCC2)cc1[N+](=O)[O-]	-	-	0	-	-	11µM
CCOC(=O)C1=CN(Cc2cccc(F)c2)S(=O)(=O)N(C)C1c1ccccc1 (stereo unspecified)	0	0	0	?	0	0
Cc1nc2ccccc2n1/N=C/c1ccc([N+](=O)[O-])s1	21µM	-	0	0	0	6.3µM
CCc1cccc(C)c1NC(=O)C(CC)n1nc(C)c2c(C)n(-c3ccccc3)nc2c1=O (stereo unspecified)	0	0	0	-	0	0
COc1ccc(C)cc1NC(=O)CCN1CCN(c2ccccc2)CC1	0	0	0	?	39	0
O=C(CCN1CCN(c2ccccc2)CC1)NNC(=O)c1cccc2ccccc12	0	?	0	0	53	0
COc1cccc(/C=C2\SC(N3CCC(C)CC3)=NC2=O)c1OC	0	0	0	0	0	0
O=C1/C(=C\c2ccc(O)c(O)c2)Oc2c1ccc(O[C@@H]1O[C@H](CO)[C@@H](O)[C@H](O)[C@H]1O)c2O	-	-	0	-	-	0
Cc1ccc(-c2nc3n(n2)C(c2ccccc2C)C=C(c2ccc(Cl)cc2)N3)cc1 (stereo unspecified)	0	-	0	-	0	0
CS(=O)(=O)c1ccc2nc(NC(=O)c3ccc(NS(=O)(=O)c4ccc(F)c(F)c4)cc3)sc2c1	-	0	0	0	0	?
Cc1cccc2sc(N(CCCN(C)C)C(=O)COc3ccc(Cl)cc3)nc12	0	0	22.4µM	0	0	0
O=C(NCc1ccco1)c1ccccc1NS(=O)(=O)c1ccc(Cl)s1	0	0	0	?	0	0
Cc1ccn2c(NC3CCCC3)c(-c3ccccn3)nc2c1	0	?	0	0	0	?
Cn1ccc2c(N3c4ccccc4CCc4ccccc43)cc3c(c21)C1CCC3C1 (stereo unspecified)	0	?	0	0	0	?
CCOc1ccc(NC(=O)c2cn(C)c(=O)c3cc(OC)c(OC)cc23)cc1	0	0	0	-	0	0
CCNC(=S)NC1CC2CCCC(C1)N2Cc1ccc(C)cc1 (stereo unspecified)	-	0	0	-118	0	0
Cc1c(C(=O)N2CCN(S(C)(=O)=O)CC2)oc2ccccc12	0	0	0	0	0	?
COC1=CC(=O)c2c(ccc3ncnc(N)c23)C1=O	2.82µM	3.55µM	1.41µM	-64.5	0	0.891µM
CC(=O)Nc1ccc(C2=NNC(=Nc3cccc(S(=O)(=O)N(C)C)c3)SC2)cc1	-	?	0	0	0	10µM
Cc1ccnc2c1ccc1ccccc12	0	0	0	0	0	0
COc1cccc(CNC(=O)c2c(OC)cc(=O)n3c2CCN(C(=O)C2CC24CCCC4)CC3)c1 (stereo unspecified)	-	0	-	-	-	-
Cc1ccc(OCC(=O)Nc2ccc(Cl)cc2)c(-n2nc3ccccc3n2)c1	35µM	-	0	0	0	0
CCOC(=O)c1ccc(N2C(=O)c3[nH]nc(-c4ccccc4)c3C2c2ccc(CC)cc2)cc1 (stereo unspecified)	?	-	11µM	-	0	11µM
CCc1cccc(C)c1NC(=S)NCCc1c(C)[nH]c2ccc(C)cc12	?	0	11µM	0	0	13µM
